Potency data for seven molecules are collected here from PubChem BioAssay (Tox21).

Where “and” joins values, the source holds several entries; their conditions need not be identical. Identical values can stand only once. Values without a mark were called inactive. Calls of active or inactive are those of the source. Unless noted, calls follow the shape of the dose curve; as a rule, active = well fitted curve in the direction sought with a large enough effect in the repeat runs; inconclusive = weak or mixed curves; inactive = no such curve, though single readings can be large; an effect the other way counts as inactive or inconclusive.

Assay [1] is described as follows: qHTS assay to identify small molecule antagonists of the glucocorticoid receptor (GR) signaling pathway - cell viability counter screen (AID 720693). Also: nearly all actives have a fitted effect of over 55% in size. Also: potency is read from the fitted curve at half-maximal effect. In general terms: In qHTS, concentration-response curves come from the screen itself.
The nature of assay [2]: qHTS assay for identifying genotoxic compounds that show differential cytotoxicity against isogenic chicken DT40 cell lines with known DNA damage response pathways - wild type cell line (AID 743012). Also: nearly all actives have a fitted effect of over 60% in size. Also: potency is read from the fitted curve at half-maximal effect. Summed up:
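Using parental DT40 (300 cells/well), compounds delivered in DMSO incubate 40 h at 37 C/5% CO2. CellTiter-Glo reagent then stands 30 min at room temperature, and luminescence gives cell viability.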

A short description of assay [3]: qHTS assay for identifying genotoxic compounds that show differential cytotoxicity against isogenic chicken DT40 cell lines with known DNA damage response pathways - Rev3 mutant cell line (AID 743014). Also: nearly all actives have a fitted effect of over 55% in size. Also: potency is read from the fitted curve at half-maximal effect.
A short description of assay [4]: qHTS assay for identifying genotoxic compounds that show differential cytotoxicity against isogenic chicken DT40 cell lines with known DNA damage response pathways - Rad54/Ku70 mutant cell line (AID 743015). Also: nearly all actives have a fitted effect of over 60% in size. Also: potency is read from the fitted curve at half-maximal effect.
A short description of assay [5]: qHTS assay to identify small molecule antagonists of the androgen receptor (AR) signaling pathway - cell viability counter screen (AID 743033; also: nearly all actives have a fitted effect of over 45% in size; also: potency is read from the fitted curve at half-maximal effect).
Assay [6] can be described thus: qHTS assay to identify small molecule antagonists of the androgen receptor (AR) signaling pathway using the MDA cell line - cell viability counter screen (AID 743041; also: nearly all actives have a fitted effect of over 45% in size; also: potency is read from the fitted curve at half-maximal effect). The procedure, abridged: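 MDA-kb2 AR-luc cells (MMTV-luciferase, AR/GR responsive) treated with compounds plus R1881 agonist for 16 h at 37C. CellTiter-Fluor added at 15.5 h; fluorescence read after 30 min in the same wells.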

Assay [7] can be described thus: qHTS assay to identify small molecule antagonists of the thyroid receptor (TR) signaling pathway - cell viability counter screen (AID 743064). Also: potency is read from the fitted curve at half-maximal effect; nearly all actives have a fitted effect of over 50% in size. The procedure, abridged:
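Fluorescence from CellTiter-Fluor, added after 23.5 h exposure at 37 °C, reported viability of GH3.TRE-Luc cells co-treated with compound and 1 nM T3. Measured in the same wells as the luciferase TR readout.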

Assay [8] can be described thus: qHTS assay to identify small molecule antagonists of the thyroid receptor (TR) signaling pathway (AID 743065). Also: nearly all actives have a fitted effect of over 55% in size. Also: potency is read from the fitted curve at half-maximal effect. The procedure, abridged:
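GH3.TRE-Luc rat pituitary cells (two TREs driving luciferase) were dosed with compound, then stimulated with 1 nM T3 (final) for 23.5 h at 37 C. ONE-Glo luminescence was the read-out, with CellTiter-Fluor fluorescence as the cytotoxicity counter-screen.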

Assay [9] can be described thus: qHTS assay to identify small molecule antagonists of the estrogen receptor alpha (ER-alpha) signaling pathway - cell viability counter screen (AID 743074; calls by dose curve;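 also: HEK293 cells carrying ER-alpha-UAS-bla reporter stimulated with 17beta-estradiol; nearly all actives have a fitted effect of over 45% in size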; also: potency is read from the fitted curve at half-maximal effect).
Assay [10] has as its target Estrogen receptor (Homo sapiens) (UniProt P03372). The assay can be described thus: qHTS assay to identify small molecule agonists of the estrogen receptor alpha (ER-alpha) signaling pathway (AID 743075; calls by dose curve; also: potency is read from the fitted curve at half-maximal effect). The conditions noted are these: HEK293 ER-alpha-UAS-bla, beta-lactamase FRET ratio, 18 h; activation: at 70.1 µM (top of the series).
For assay [11] the target is unchanged. Kind of assay: qHTS assay to identify small molecule agonists of the estrogen receptor alpha (ER-alpha) signaling pathway using the BG1 cell line (AID 743079). Also: potency is read from the fitted curve at half-maximal effect; nearly all actives have a fitted effect of over 20% in size. The conditions noted are these: BG1Luc4E2 cells, ERE-luciferase agonist, 22 h.
Assay [12] concerns the target Aromatase (Homo sapiens) (UniProt P11511). The assay can be described thus: qHTS assay to identify aromatase inhibitors (AID 743083). Also: nearly all actives have a fitted effect of over 55% in size. Also: potency is read from the fitted curve at half-maximal effect.
The nature of assay [13]: qHTS assay to identify aromatase inhibitors - cell viability counter screen (AID 743084). Also: potency is read from the fitted curve at half-maximal effect.
Assay [14] deals with thyroid hormone receptor (rat, GH3 cells). The assay can be described thus: qHTS assay to identify small molecule agonists of the thyroid receptor (TR) signaling pathway (AID 743066; calls by dose curve).
Assay [15] addresses Estrogen receptor (Homo sapiens) (UniProt P03372). The assay can be described thus: qHTS assay to identify small molecule antagonists of the estrogen receptor alpha (ER-alpha) signaling pathway (AID 743069; active = well fitted curve in the direction sought with a large enough effect in the signal ratio in the repeat runs, not every such curve was filed as active; inconclusive = weak or mixed curves, or effect the other way; inactive = no such curve, though single readings can be large or run the other way; the % refers to the signal ratio). Summed up: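 HEK293 ER-alpha-UAS-bla GripTite cells, held overnight in 2% charcoal-stripped FBS, 5,000 cells/well, preincubated 4 h, then compound plus 17beta-estradiol for 18 h at 37C. Beta-lactamase read by LiveBLAzer B/G FRET substrate, 2 h at room temperature.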

Assay [16] is described as follows: qHTS assay to identify small molecule antagonists of the estrogen receptor alpha (ER-alpha) signaling pathway using the BG1 cell line - cell viability counter screen (AID 743081).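 Also: compound given together with 17beta-estradiol as the ER stimulus; nearly all actives have a fitted effect of over 45% in size.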 Also: potency is read from the fitted curve at half-maximal effect.
In assay [17] the target is Androgen receptor (Homo sapiens) (UniProt P10275). Kind of assay: qHTS assay to identify small molecule antagonists of the androgen receptor (AR) signaling pathway using the MDA cell line (AID 743042). Summed up:
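MDA-kb2 breast carcinoma cells carrying MMTV-luciferase (AR/GR responsive) were co-treated with compounds and the agonist R1881 for 16 h at 37C. Inhibition read as ONE-Glo luminescence; CellTiter-Fluor fluorescence measured in parallel for cytotoxicity.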

The nature of assay [18]: qHTS assay to identify small molecule antagonists of the estrogen receptor alpha (ER-alpha) signaling pathway using the BG1 cell line (AID 743080; calls by dose curve;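 also: BG1 cells stimulated with 17beta-estradiol alongside compound; potency is read from the fitted curve at half-maximal effect; nearly all actives have a fitted effect of over 25% in size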). Summed up: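 BG1-Luc-4E2 cells (endogenous full-length ER-alpha, 4xERE luciferase) hormone-starved 5 days in charcoal-stripped FBS, plated 4,000/well for 24 h, then compound plus 17beta-estradiol for 21.5 h at 37 C; ONE-Glo luminescence read.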

Sequence of Aromatase (Homo sapiens) (P11511 whole entry, looked up): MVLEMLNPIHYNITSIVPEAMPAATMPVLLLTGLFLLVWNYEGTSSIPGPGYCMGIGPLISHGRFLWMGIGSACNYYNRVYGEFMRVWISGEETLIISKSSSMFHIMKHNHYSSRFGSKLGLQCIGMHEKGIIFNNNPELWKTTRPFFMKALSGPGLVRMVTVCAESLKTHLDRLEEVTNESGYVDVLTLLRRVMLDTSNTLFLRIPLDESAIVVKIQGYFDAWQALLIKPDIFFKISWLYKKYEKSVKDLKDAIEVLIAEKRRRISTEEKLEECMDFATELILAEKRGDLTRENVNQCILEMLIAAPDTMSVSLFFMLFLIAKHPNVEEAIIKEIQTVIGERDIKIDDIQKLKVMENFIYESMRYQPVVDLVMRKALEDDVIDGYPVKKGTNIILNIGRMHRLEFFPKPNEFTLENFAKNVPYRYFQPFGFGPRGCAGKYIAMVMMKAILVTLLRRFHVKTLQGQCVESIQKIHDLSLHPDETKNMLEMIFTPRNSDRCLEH
Sequence of Estrogen receptor (Homo sapiens) (P03372 whole entry, looked up): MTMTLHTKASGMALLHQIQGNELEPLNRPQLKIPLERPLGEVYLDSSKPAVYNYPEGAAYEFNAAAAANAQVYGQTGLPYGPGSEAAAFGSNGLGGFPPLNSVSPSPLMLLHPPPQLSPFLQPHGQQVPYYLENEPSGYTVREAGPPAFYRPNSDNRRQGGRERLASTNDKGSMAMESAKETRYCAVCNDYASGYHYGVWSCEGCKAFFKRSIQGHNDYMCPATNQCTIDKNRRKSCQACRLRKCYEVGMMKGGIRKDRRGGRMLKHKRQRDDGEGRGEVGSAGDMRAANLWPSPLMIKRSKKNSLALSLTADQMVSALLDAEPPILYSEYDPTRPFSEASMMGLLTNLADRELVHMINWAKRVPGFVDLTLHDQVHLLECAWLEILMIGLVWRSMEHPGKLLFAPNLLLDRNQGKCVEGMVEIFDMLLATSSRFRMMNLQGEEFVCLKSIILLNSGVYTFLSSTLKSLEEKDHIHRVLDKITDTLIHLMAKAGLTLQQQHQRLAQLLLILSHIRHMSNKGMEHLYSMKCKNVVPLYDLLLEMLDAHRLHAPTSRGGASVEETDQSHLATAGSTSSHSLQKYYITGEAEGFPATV
Sequence of Androgen receptor (Homo sapiens) (P10275 whole entry, looked up): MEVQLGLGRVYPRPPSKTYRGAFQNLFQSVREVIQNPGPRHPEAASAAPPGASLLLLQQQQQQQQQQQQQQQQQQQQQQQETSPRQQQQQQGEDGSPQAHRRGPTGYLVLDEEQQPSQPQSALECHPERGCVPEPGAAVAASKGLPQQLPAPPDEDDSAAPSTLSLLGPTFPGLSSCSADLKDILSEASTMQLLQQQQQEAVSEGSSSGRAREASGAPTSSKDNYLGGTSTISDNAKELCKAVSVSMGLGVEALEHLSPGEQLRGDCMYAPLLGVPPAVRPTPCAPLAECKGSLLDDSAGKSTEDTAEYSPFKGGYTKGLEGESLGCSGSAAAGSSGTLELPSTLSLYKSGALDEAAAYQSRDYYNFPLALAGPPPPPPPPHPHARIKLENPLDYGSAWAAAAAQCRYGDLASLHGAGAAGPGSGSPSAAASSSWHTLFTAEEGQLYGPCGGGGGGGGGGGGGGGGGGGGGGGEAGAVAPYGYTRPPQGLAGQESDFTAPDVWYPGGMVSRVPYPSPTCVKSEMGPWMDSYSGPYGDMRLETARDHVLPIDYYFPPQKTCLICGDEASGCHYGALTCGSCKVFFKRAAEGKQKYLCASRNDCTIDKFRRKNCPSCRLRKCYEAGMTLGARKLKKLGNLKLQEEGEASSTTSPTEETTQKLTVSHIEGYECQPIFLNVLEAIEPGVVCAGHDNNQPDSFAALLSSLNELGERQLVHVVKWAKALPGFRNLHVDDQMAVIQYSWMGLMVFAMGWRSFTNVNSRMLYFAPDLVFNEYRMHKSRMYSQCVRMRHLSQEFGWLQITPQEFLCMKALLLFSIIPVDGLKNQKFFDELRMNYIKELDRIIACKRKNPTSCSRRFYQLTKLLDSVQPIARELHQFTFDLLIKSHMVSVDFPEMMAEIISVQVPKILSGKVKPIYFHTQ

As for `CCCCCCCCCCCCc1ccc(O)cc1`, the Potency in assay [1] is 21.9 µM (active); in assay [2], 10.9 µM (active); in [3], 7.7 µM (active); in assay [4], 12.2 µM (active); in assay [5], 34.7 µM (active); in assay [6], 54.5 µM (active). Besides, the Potency in assay [7] is 13.7 µM (active); in assay [8], 13.7 µM (active); in [9] it was 49 µM (active); in assay [10], 3.09 µM [inconclusive] (active); in assay [11], 0.969 µM (active); in assay [12], 48.6 µM (active). Besides, the Potency in [13] was 61.1 µM (active).
For `CCCCCCCCCCCC[N+](C)(C)CCCCCCCCCCCC`, the Potency in assay [1] is 24.5 µM (active); in assay [2], 4.33 µM (active); in [3], 3.86 µM (active); in [4], 4.33 µM (active); in assay [5], 19.5 µM (active); in assay [6], 27.3 µM (active). The Potency in [7] is 24.3 µM (active); in assay [8] it was 17.2 µM (active); in assay [9] it was 24.5 µM (active); in assay [16] it was 68.6 µM (active); in assay [12], 17.2 µM (active); in [13] it was 21.7 µM (active). Also, the Potency entry in assay [14] and in assay [15] was “inactive” throughout.
Regarding `O=C(OCC(COC(=O)c1ccccc1)(COC(=O)c1ccccc1)COC(=O)c1ccccc1)c1ccccc1`, the Potency result in assay [1], in assay [2], in assay [3], in assay [4], in [5] and in [6] was “inactive” in each case. For the same molecule, the Potency entry in assay [8], in assay [14], in [9], in [16], in [12] and in assay [13] was “inactive” each time.
Turning to `O=[N+]([O-])c1cc(Cl)c(Cl)c(Cl)c1Cl`, the Potency entry in assay [1], in [2], in assay [3], in assay [4], in assay [5] and in assay [6] was “inactive” throughout. Also, the Potency result in assay [14], in [9] and in [16] was “inactive” in each case. Besides, the Potency in assay [8] and in [13] was 60.9 µM (active) in each case.
As to `CCCCCCCCCCCCCCCCCC[N+](C)(C)C`, the Potency in assay [1] was 24.6 µM (active); in [2], 2.74 µM (active); in [3], 1.37 µM (active); in assay [4], 2.74 µM (active); in assay [5], 43.8 µM (active); in assay [17], 24.4 µM (active). The Potency in assay [7] was 12.2 µM (active); in assay [9] it was 43.8 µM (active); in [12], 21.8 µM (active); in assay [13] it was 27.4 µM (active).
With `O=C(OC[C@H]1O[C@@H](OC(=O)c2cc(O)c(O)c(OC(=O)c3cc(O)c(O)c(O)c3)c2)[C@H](OC(=O)c2cc(O)c(O)c(OC(=O)c3cc(O)c(O)c(O)c3)c2)[C@@H](OC(=O)c2cc(O)c(O)c(OC(=O)c3cc(O)c(O)c(O)c3)c2)[C@@H]1OC(=O)c1cc(O)c(O)c(OC(=O)c2cc(O)c(O)c(O)c2)c1)c1cc(O)c(O)c(OC(=O)c2cc(O)c(O)c(O)c2)c1`, the Potency in assay [1] was 16.9 µM (active); in [2], 5.96 µM (active); in assay [3], 10.6 µM (active) and 16.5 µM (active); in [4] it was 11.9 µM (active); in [5] it was 19 µM (active); in [6], 22.1 µM (active). Moreover, the Potency was 3.35 µM (active) and 16.5 µM (active) in assay [7]; 3.76 µM (active) and 16.5 µM (active) in assay [8]; 6.74 µM (active) in assay [9]; 21.1 µM (active) in assay [16]; 18.8 µM (active) in assay [13]. Moreover, in assay [14], the Potency result is “inactive”.
As for `CCN1/C(=C/C=C/c2sc3ccccc3[n+]2CC)Sc2ccccc21`, the Potency in [1] was 21.3 µM (active); in assay [2], 0.0266 µM (active); in [3] it was 0.0298 µM (active); in assay [4] it was 0.0266 µM (active); in [5], 3.01 µM (active); in [6], 0.75 µM (active). In addition, the Potency in assay [7] is 1.68 µM (active); in assay [8], 0.841 µM (active); in assay [9] it was 10.7 µM (active); in [18], 2.98 µM (active); in assay [16], 9.44 µM (active); in assay [12] it was 1.5 µM (active). In addition, the Potency in assay [13] was 5.96 µM (active).
